Experimental data from PubChem BioAssay AID602179 (National Center for Advancing Translational Sciences (NCATS), 2012).
Among all 390,000 compounds or so, about 360 (0.092%) were called active. Only a selection was taken, and actives are over-represented in it overall. Unmarked numbers belong to inactive results. The call rests on the fitted dose curve; in most records, active means well fitted inhibition curve with a large enough effect; inconclusive means small, poorly fitted or top-dose-only effect; inactive means no such curve, though single readings can be large or run the other way.

What follows are compounds tested against Isocitrate dehydrogenase [NADP] cytoplasmic (Homo sapiens) (UniProt O75874) (assay: qHTS for Inhibitors of mutant isocitrate dehydrogenase 1 (IDH1): qHTS). Details: IDH1-R132H enzyme, NADPH consumption, diaphorase/resazurin fluorescence; series mostly up to 76.6 µM; activity change, negative = inhibition: at the top concentration.
Sequence of Isocitrate dehydrogenase [NADP] cytoplasmic (Homo sapiens) (O75874 whole entry R132H, stated change not applied, canonical isoform): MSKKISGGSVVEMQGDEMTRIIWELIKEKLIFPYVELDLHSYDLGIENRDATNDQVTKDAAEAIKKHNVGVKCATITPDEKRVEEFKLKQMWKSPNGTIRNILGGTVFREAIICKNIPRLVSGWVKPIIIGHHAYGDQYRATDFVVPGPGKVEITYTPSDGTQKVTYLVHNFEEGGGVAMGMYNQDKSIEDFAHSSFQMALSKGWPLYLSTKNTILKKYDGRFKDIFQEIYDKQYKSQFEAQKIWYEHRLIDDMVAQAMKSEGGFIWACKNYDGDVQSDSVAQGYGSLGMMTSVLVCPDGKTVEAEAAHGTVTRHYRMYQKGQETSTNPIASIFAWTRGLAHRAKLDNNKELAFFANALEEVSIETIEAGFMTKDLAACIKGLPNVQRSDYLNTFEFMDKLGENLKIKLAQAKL
Description: Unbiased genomic sequencing for 22 glioma genomes found recurrent mutation of isocitrate dehydrogenase 1 (IDH1) on chromosome 2q33-a gene encoding the cytosolic isoform of IIDH1associated with the tricarboxylic acid cycle (TCA) that catalyzes the oxidative decarboxylation of isocitrate, yielding alpha-ketoglutarate and CO2 via NADP+ to NADPH conversion. Subsequent studies confirmed the recurrent IDH mutations in up to 70% of secondary gliomas and in 10% of AML cases. […] This in effect defines IDH1 as an oncogene, and provides an extraordinary opportunity to discover chemical probes against mutant IDH1 that may translate into much needed new therapies for glioma and AML patients. […] NIH Chemical Genomics Center [NCGC] NIH Molecular Libraries Probe Centers Network [MLPCN] MLPCN Grant: DA032129 Assay Submitter (PI): Lenny Dang, Agios Pharmaceuticals
IDH1-R132H (0.5 ug/mL) was dispensed into black, solid-bottom 1536-well plates at 3 uL/well in 20 mM Tris-HCl (pH 7.5), 150 mM NaCl, 10 mM MgCl2, 4 mM beta-ME, and 0.05% protease-free BSA. Then, 23 nL of compounds or DMSO were delivered to each well using a pin tool. A pre-read was run on the Viewlux to identify fluorescent compounds (540 nm excitation filter, 598 nm emission filter, bodipy mirror and 2 second exposure). After 30 minutes of incubation with compound, 3 uL of substrate mix were dispensed (0.016 mM NADPH, 2 mM alpha-KG, 20 mM Tris-HCl (pH 7.5), 150 mM NaCl, 10 mM MgCl2, and 0.05% protease-free BSA). Plates were spun for 1 min at 1000xg and incubated at room temperature for 80 min. Then 1.5 uL of each detection reagent component for the coupling system were added (0.12 mg/mL diaphorase and 0.072 mM resazurin, each in 20 mM Tris-HCl (pH 7.5), 150 mM NaCl, 10 mM MgCl2, and 0.05% protease-free BSA ) The protein, substrate and two detection components were maintained at 4 °C throughout the screen. Additionally, the substrate and resazurin reagents were protected from light. The plates were measured on an Envision plate reader for fluorescence signal using a 540 nm excitation filter and 590 nm emission filter with 10 flashes. 1x and 0x (no-enzyme) IDH1-R132H enzyme control were used to normalize %Activity of identified inhibitors; 0x enzyme values corresponded to 100% Activity (full inhibition), while 1x IDH1-R132H enzyme values were used to normalize 0%Activity (no inhibition). Concentration-response curves were fitted to the signals arising from the resulting fluorescence. The concentration-effect curves were then classified based on curve quality (r2), response magnitude and degree of measured activity, and compounds were subsequently categorized based on their curve class. […] Keywords: isocitrate dehydrogenase, IDH1, IDH1-R132H, MLSMR, MLPCN, NIH Roadmap, qHTS, NCGC
Further: nearly all actives have a fitted effect of over 65% in size.
On the % scale 0 is the no-effect control and ±100 the full control effect; potency means the concentration at half of the fitted maximal effect.

SMILES | activity change, negative = inhibition | Potency
COc1ccccc1Nc1nc(N)nc(N)c1S(=O)(=O)c1ccccc1 | 8.86% | –
O=C(COc1ccc(Cl)cc1)Nc1ccccc1OCc1cc(=O)n2ccccc2n1 | -3.61% | –
CCN(CC)C(=O)CSc1nc2ccsc2c(=O)n1Cc1ccccc1Cl | 8.23% | –
CCOc1cc(C2C(C(=O)OC)=C(C)NC3=C2C(=O)c2ccccc23)ccc1O (configuration not stated) | 3.72% | –
COc1ccc(CN2C(=O)CC(Cc3ccc(C)cc3)C2=O)cc1OC (configuration not stated) | 0.852% | –
COc1ccccc1CCNC(=O)c1cccn1-c1nnc(N2CCCCC2)s1 | 13.2% | –
COc1ccc2c(C)c(CCC(=O)NCc3ccc(OC)c(OC)c3)c(=O)oc2c1 | 9.73% | –
COc1ccc(CCNC(=O)CCc2c(C)nc3c(c(C)nn3-c3ccc(C)c(C)c3)c2C)c(OC)c1OC | -2.76% | –
CCc1ccc(CNC(=O)c2cc3c(=O)n(CC)c4ccccc4c3s2)cc1 | -6.61% | –
CCOC(=O)C1CCN(c2ncnc3c2c(-c2ccccc2)cn3-c2ccc(C)cc2)CC1 | 1.59% | –
COc1cc(NC(=O)CSc2nc3nc(C)c(Cc4ccc(C)cc4)c(C)n3n2)cc(OC)c1OC | -14.1% | –
COc1ccc(Cl)cc1NC(=O)CSc1nc2ccccc2c2nc(-c3ccccc3)nn12 | 11.3% | –
Cc1nc2sc(C)c(C)n2c(=O)c1S(=O)(=O)NCCc1ccc(Cl)cc1 | 6.87% | –
Cn1c(=O)nc2n(-c3ccc(Br)cc3)c3cccc(Cl)c3cc-2c1=O | -1.36% | –
CCOc1cccc(NC(=O)c2ccc(F)c(S(=O)(=O)N(CC)c3cccc(C)c3)c2)c1 | -1.16% | –
CN(CC(=O)Nc1cccc(C(F)(F)F)c1)S(=O)(=O)c1cccs1 | 2.99% | –
CCOC(=O)c1c(S(=O)(=O)NCC(=O)Nc2ccc(Cl)c(C(F)(F)F)c2)c(C)n(C)c1C | 0.73% | –
CCOc1ccc(-c2n[nH]c3c2C(c2ccccc2OC)N(c2ccc(Br)cc2)C3=O)cc1 (configuration not stated) | -10.1% | –
O=C(c1ccccc1F)N1CCC(c2nc3c(nnn3Cc3cccc(F)c3)c(=O)[nH]2)CC1 | 7.98% | –

SMILES | activity change, negative = inhibition | Potency
O=C(C1COc2ccccc2O1)N(Cc1cccnc1)c1nc2c(F)cc(F)cc2s1 (configuration not stated) | 0% | –
CCCCOc1ccc(Cn2c(=O)oc3ccc(C)cc32)cc1OC | 0.174% | –
N#Cc1nc(/C=C/c2ccc(F)cc2)oc1NCc1ccc(F)cc1 | -16.7% | –
CSc1ncc(C(=O)NCc2ccccc2Cl)c(C(F)(F)F)n1 | -6.99% | –
Cc1ccc(CCNC(=O)c2ccc(CNS(=O)(=O)c3ccc(C)cc3)cc2)cc1 | 11.2% | –
CN(Cc1ccccc1)c1ccc(-c2nc(-c3ccccc3)no2)cc1[N+](=O)[O-] | 10.1% | –
COc1cc(-c2c(-c3ccc4c(c3)OCO4)noc2C)ccc1F | 11% | –
CCC1(C)CC(=O)c2c(ccc3oc(C(=O)Nc4ccc(C(C)=O)cc4)c(C)c23)O1 (configuration not stated) | 15.7% | –
CCOc1cc(-c2nnc(SCC(=O)NC3CCCC3)nc2-c2ccc(OC)c(OCC)c2)ccc1OC | -5.74% | –
COc1cccc(-c2nc(CS(=O)(=O)CC(=O)N3CCN(c4cc(C)ccc4C)CC3)c(C)o2)c1 | -8.51% | –
CCCN(CCC)C(=O)Cn1c(=O)n(-c2ccc(Cl)cc2)c(=O)c2c3c(sc21)CCCCC3 | 3.66% | –
O=[N+]([O-])/C=C/c1ccc2c(ccn2Cc2ccccc2)c1 | – | 20.7 µM (active)
CCCc1nn2c(=O)cc(COC(=O)c3ccc(NC(=O)C(C)Oc4ccccc4)cc3)nc2s1 (configuration not stated) | -1.97% | –
COc1ccc(C(=O)Nc2ccc(-n3nncc3-c3ccccc3)cc2)cc1OC | -24.8% | –
Cc1nn(-c2ccc(N3CCCCC3)nn2)c(C)c1CCC(=O)NCc1ccccc1F | 0% | –
CCOC(=O)c1ccc(NC(=O)CCS(=O)(=O)c2ccc(C)cc2)cc1 | 19.8% | –
COc1ccc(-c2onc(C)c2C)cc1S(=O)(=O)NCC1CCN(Cc2cccc(F)c2)CC1 | 1.7% | –
CCC(=O)Nc1cccc(C(=O)OCc2cc(=O)n3nc(CC)sc3n2)c1 | -9.41% | –
CCc1ccc(N(CC)C(=O)CCn2cnc3onc(-c4ccc(F)cc4)c3c2=O)cc1 | -16.8% | –

SMILES | activity change, negative = inhibition | Potency
CCn1cc(C(=O)N(C)Cc2ccccc2)c(=O)c2cc(S(=O)(=O)N3CCCCCC3)ccc21 | 3.18% | –
NS(=O)(=O)c1ccc2nc(NC(=O)COc3ccccc3)sc2c1 | 16.5% | –
CCOc1ccc(NC(=O)c2c(NCc3cccc(OC)c3OC)sc3c2CCC3)cc1 | -16.2% | –
O=C(COc1ccccc1Cl)Nc1ccc2nc(SCC(=O)N3CCCC3)sc2c1 | -3.02% | –
CCNS(=O)(=O)c1ccc(NC(=O)CSc2nc(-c3ccco3)cc(C(F)(F)F)n2)cc1 | -11.6% | –
O=C(CCn1c(=O)c2sccc2n(Cc2ccc(F)cc2)c1=O)NCc1ccc2c(c1)OCO2 | -5.74% | –
CCCCOc1ccc(CN2C(=O)C(=O)c3cc(Br)cc(C)c32)cc1OC | – | 28.2 µM (active)
COc1cc(OC)c(NC(=O)c2cc(S(=O)(=O)N3CCCC3)cn2C)cc1Cl | -0.894% | –
COc1ccccc1Nc1c2c(nc3ccc(NC(=O)/C=C/c4cc(OC)c(OC)c(OC)c4)cc13)CCCC2 | 1.05% | –
Cc1nn(-c2nc(-c3ccccc3)cc(C(F)(F)F)n2)c(C)c1Cl | -2.85% | –
NC(=O)CSc1nc2c(oc3ccccc32)c(=O)n1Cc1ccccc1 | 14.4% | –
O=C(CSc1nnc(CNC(=O)c2ccccc2)n1-c1ccc(F)cc1)Nc1ccccc1F | -2.52% | –
CCOc1ccc(N(CC)S(=O)(=O)N2CCCC(C(=O)NCc3ccc(SC)cc3)C2)cc1 (configuration not stated) | -6.03% | –
CCOc1cccc(CNC(=O)c2ccc(N3CCCC3)c(NC(=O)Nc3ccccc3CC)c2)c1 | -22.9% | –
CCC(=O)N1N=C(c2ccc(OC)cc2)CC1c1cn(-c2ccccc2)nc1-c1cccs1 (configuration not stated) | 6.3% | –
COc1ccccc1OCCCn1c(-c2ccc(Cl)cc2)nc2ccccc2c1=O | -10.3% | –
Cc1ccc2nc(/C(C#N)=C/c3ccc(-c4ccc(C(=O)OC(C)C)cc4)o3)[nH]c2c1 | -13% | –
CCOc1ccc2nc(N3CCC(C(=O)Nc4cc(C)ccc4C)CC3)sc2c1 | -5.67% | –
O=C(CCc1cn(Cc2ccc(F)cc2)c2ccccc12)NC1CCCCC1 | -2.83% | –
